In PubChem BioAssay AID2629 (Broad Institute, 2010):
Screen size: about 320,000 compounds; about 1,900 (0.59%) were called active. The full list was thinned out, with actives kept by preference. A number with no mark means an inactive call. Rule as the data show it: active = inhibition mostly above about 10% (no sharp cut-off); inactive = mostly below about 6.7%.

These molecules were tested against Protein LANA1 (Human herpesvirus 8 type P (isolate GK18)) (UniProt Q9QR71) (assay: blockers of LANA interaction with H2A/H2B – biochemical, FP readout, HTS, primary screen (AID 2629)). Details: cell-free LANA-H2A/H2B peptide, fluorescence polarization, active compounds read high, concentration not given here.
Chain of Protein LANA1 (Human herpesvirus 8 type P (isolate GK18)) (Q9QR71 whole entry, looked up): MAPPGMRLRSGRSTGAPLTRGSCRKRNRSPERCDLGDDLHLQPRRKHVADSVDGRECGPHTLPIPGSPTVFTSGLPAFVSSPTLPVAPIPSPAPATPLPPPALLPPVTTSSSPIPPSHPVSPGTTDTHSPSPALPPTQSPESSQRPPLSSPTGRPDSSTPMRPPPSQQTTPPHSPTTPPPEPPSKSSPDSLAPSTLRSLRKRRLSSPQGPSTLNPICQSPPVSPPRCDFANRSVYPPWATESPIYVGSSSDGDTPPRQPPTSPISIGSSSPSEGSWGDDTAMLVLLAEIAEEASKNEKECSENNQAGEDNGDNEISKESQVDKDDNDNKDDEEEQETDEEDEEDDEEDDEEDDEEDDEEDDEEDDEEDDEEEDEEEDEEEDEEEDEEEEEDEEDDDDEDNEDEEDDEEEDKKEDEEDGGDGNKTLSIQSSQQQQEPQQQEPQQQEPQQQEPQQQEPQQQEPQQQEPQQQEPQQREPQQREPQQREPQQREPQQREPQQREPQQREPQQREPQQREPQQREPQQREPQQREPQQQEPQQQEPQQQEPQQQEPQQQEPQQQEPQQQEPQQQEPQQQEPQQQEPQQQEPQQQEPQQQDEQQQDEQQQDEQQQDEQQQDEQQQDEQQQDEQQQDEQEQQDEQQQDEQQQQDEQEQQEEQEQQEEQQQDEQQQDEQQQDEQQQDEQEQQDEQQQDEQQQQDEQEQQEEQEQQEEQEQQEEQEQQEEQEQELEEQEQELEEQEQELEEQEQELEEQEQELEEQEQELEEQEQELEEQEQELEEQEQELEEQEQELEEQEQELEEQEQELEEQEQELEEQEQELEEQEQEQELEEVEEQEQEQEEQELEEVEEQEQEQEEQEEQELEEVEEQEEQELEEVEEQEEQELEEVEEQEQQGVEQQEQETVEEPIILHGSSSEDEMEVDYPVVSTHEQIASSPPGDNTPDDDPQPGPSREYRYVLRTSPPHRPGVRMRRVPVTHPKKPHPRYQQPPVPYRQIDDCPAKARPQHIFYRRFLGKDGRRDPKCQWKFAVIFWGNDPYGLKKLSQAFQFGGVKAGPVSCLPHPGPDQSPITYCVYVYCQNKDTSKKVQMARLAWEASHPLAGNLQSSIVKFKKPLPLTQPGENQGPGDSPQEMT

| Compound | inhibition |
| --- | --- |
| Cc1ccc2cccc(OCCCOc3ccccc3CO)c2n1 | -1.05% |
| CCOC(=O)N1CCN(C(=O)Cn2cnc3ccccc3c2=O)CC1 | 3% |
| CC(=O)c1cc(C#N)c(SCC(=O)C(C)(C)C)nc1C | -1.09% |
| Cc1cc(C)cc(C(=O)NC(CC(N)=O)c2ccc(N3CCC(N4CCCCC4)CC3)c([N+](=O)[O-])c2)c1 (stereo not given) | -1.95% |
| O=C(CSc1nc2ccccc2c(=O)n1CCCO)NC1CC1 | 635% [above what the read-out allows, likely interference] (active) |
| COc1ccc(NC(=O)CC2C(=O)OCC3CCCCN32)cc1Cl (stereo not given) | 6.65% |
| O=C(Nc1ccncc1)c1ccc(Cl)c([N+](=O)[O-])c1 | -1.98% |
| CCOC(=O)c1nc(C)n(-c2ccc(Cl)cc2Cl)n1 | -1.22% |
| CC1Cc2ccccc2N1C(=O)CSc1nnc(-c2ccc(S(=O)(=O)N3CCCC3)cc2)n1C (stereo not given) | 14.5% (active) |
| CSCC(NS(=O)(=O)c1ccc(C)cc1)C(=O)O (stereo not given) | 4.08% |
| c1ccc2cc(CCCc3cc4ccccc4cn3)ncc2c1 | 2.17% |
| CC(=O)c1sc(N/N=C/c2ccc(C(C)C)cc2)nc1C | 2.17% |
| CC1Cc2cc(/C(O)=C3\C(=O)C(=O)N(Cc4cccnc4)C3c3ccccc3F)ccc2O1 (stereo not given) | 12.2% (active) |
| Cc1ccc(C2NC(C(=O)O)CS2)cc1 (stereo not given) | 1.22% |
| CC(=O)Nc1ccc(S(=O)(=O)Nc2ccc(N3CCCCC3)cc2)cc1 | 0.693% |
| COc1ccc(NC(=O)C2CCC(CNc3c(N4CCCCC4)c(=O)c3=O)CC2)c(OC)c1 (stereo not given) | 2.53% |
| COc1ccc(C(=O)/C=C/c2cccnc2)c(OC)c1 | 0.568% |
| COc1ccc(S(=O)(=O)N(C)C[C@H]2Oc3c(NC(=O)Nc4ccc5c(c4)OCO5)cccc3C(=O)N([C@H](C)CO)C[C@@H]2C)cc1 | 16.9% (active) |
| COc1cc(NC(=O)COC(=O)CSc2ccc3ccccc3c2)c(C)cc1[N+](=O)[O-] | 10.3% (active) |
| CS(=O)(=O)N(Cc1ccccc1Cl)c1ccc(C(=O)NCc2cccnc2)cc1 | 3.45% |
| Cc1cc(Nc2ccccc2)nc(N)n1 | 85.1% (active) |
| O=C(/C=C/Nc1ccccc1)c1cnc(-c2ccccc2)s1 | 0.792% |
| CCn1ccnc1CN1CCCC(C(=O)c2ccc3c4c(cccc24)CC3)C1 (stereo not given) | 25.9% (active) |

| Compound | inhibition |
| --- | --- |
| Cc1ccc(CCN2CC(C(=O)NCCc3ccccc3)CC2=O)cc1 (stereo not given) | 18.8% |
| O=C1C2(c3ccccc3)CN(CCCO)CC1(c1ccccc1)CN(CCCO)C2 | 1.07% |
| O=C(Nc1c(C(=O)N2CCCCC2)cnn1-c1ccccc1)c1ccco1 | 0.114% |
| CCOc1ccc(CC(=O)NCCS(=O)(=O)N2CCN(c3ccccc3)CC2)cc1 | 7.98% |
| CCOc1ccc2nc(N(CCN(C)C)C(=O)c3ccc4ccccc4c3)sc2c1 | -2.61% |
| CCCCc1cc2c(s1)CCCC/C2=N/O | -0.97% |
| COC(=O)c1ccc(SCc2ccccc2)nc1 | 60.3% (active) |
| CCN1C(=O)C(=O)N(CC(=O)Nc2cc(C)ccc2C)C1=O | 65.4% (active) |
| CCCCCCCCCCOC(=O)Cn1c(COc2cccc(OC)c2)[n+](C)c2ccccc21 | 6.12% |
| Cn1c(CCc2ccccc2)nnc1SCC(N)=O | -7.18% |
| COc1ccc(/C=C/C(=O)c2cc(Br)ccc(=O)c2O)cc1 | 182% (active) |
| CC(CC(=O)N1CCN(S(=O)(=O)c2ccccc2)CC1)n1cncn1 (stereo not given) | 0.88% |
| CCc1ccccc1NC(=O)CN(C)C(=O)c1cc(C2CC2)nn1-c1ccccc1 | -3.11% |
| COc1cc(N2C(=O)c3ccccc3C2=O)c(Cl)cc1C(=O)OCC(=O)N1CCOCC1 | 2.7% |
| O=C(CSc1nc2ccccc2c(=O)n1-c1ccc(F)cc1)NC1CC1 | 0.0498% |
| FC(F)(F)c1nnc2c3ccccc3c(Cl)nn12 | 8.62% |
| COc1ccc(NC(=O)CSc2nc(N)c(-c3ccccc3)c(=O)[nH]2)cc1 | 12.1% (active) |
| Cc1ncoc1C(=O)N1CCCC(C(=O)c2ccc3c4c(cccc24)CC3)C1 (stereo not given) | 1.25% |
| COc1ccc(N2CCN(C(=O)CCNC(=O)c3ccc(Br)cc3)CC2)cc1 | -8.47% |
| CN(CC(=O)NCCc1ccc(S(N)(=O)=O)cc1)CC(=O)Nc1ccc(Cl)cc1 | -9.65% |
| O=C(NCCc1ccc(C(F)(F)F)cc1)c1ccc2c(c1)OCO2 | 16.2% (active) |
| CCS(=O)(=O)n1nc(-c2ccccc2)nc1SCc1ccccc1 | 0.944% |
| COc1ccc(CNc2nc3c(c(=O)[nH]c(=O)n3C)n2Cc2ccccc2)cc1 | 1.42% |

| Compound | inhibition |
| --- | --- |
| COc1ccc(NC(=O)C2CCCN(S(=O)(=O)c3cccc4cccnc34)C2)cc1OC (stereo not given) | 2.61% |
| CCC(C)NC(=O)CSC1=Nc2ccccc2C2=NC(CCC(=O)NCc3ccco3)C(=O)N12 (stereo not given) | 4.12% |
| CN1CCN(S(=O)(=O)c2ccc(Nc3ccc(F)cc3)nc2)CC1 | 3.84% |
| CCOC(=O)c1ccc(COC(=O)CCc2nc(-c3ccccc3)c(-c3ccccc3)o2)cc1 | -6.88% |
| CN(C)C(=O)c1nc2ccc(Cl)cn2c1CNCc1cccc(OC(F)(F)F)c1 | 1.63% |
| O=C(NNC(=O)c1cnccc1C(F)(F)F)c1ccc(Cl)cc1 | 1.78% |
| O=S(=O)(NC1CC1)c1ccc2c3c(cccc13)CC2 | -8.67% |
| CCc1c(O)cc2n(c1=O)-c1ccccc1C2(C)C | 5.7% |
| CSc1nnc(-c2ccc(C(F)(F)F)cn2)o1 | 12.3% (active) |
| Cc1ccc(CNC(=O)c2c(-c3ccccc3)noc2C)cc1 | -3.29% |
| COc1ccc(C(=O)Nc2c(N)nc(SCC(=O)Nc3ccc(C(C)=O)cc3)[nH]c2=O)cc1 | 2.95% |
| Cc1ccc2c(c1)-c1c(ssc1=S)C(C)(C)N2C(=O)CN1C(=O)c2ccccc2C1=O | -1.1% |
| COc1ccccc1NC(=O)COC(=O)CNC(=O)C1CCCCC1 | 2.31% |
| O=S(=O)(Nc1cc(Cl)ccc1N1CCOCC1)c1ccccc1Cl | 16.7% (active) |
| COc1ccc(S(=O)(=O)N2CCOCC2)cc1NC(=O)CSc1nnc(NC2CC2)s1 | -4.5% |
| CC(C)C(=O)NC(NC(=S)NC1CCS(=O)(=O)C1)C(Cl)(Cl)Cl (stereo not given) | 5.16% |
| C[C@H](CO)N1C[C@H](C)[C@@H](CN(C)S(=O)(=O)c2ccc(F)cc2)Oc2c(NC(=O)Nc3ccccc3)cccc2C1=O | 14.5% (active) |
| COc1ccc(C2=CC(c3cccc(OC)c3)n3nnnc3N2)cc1 (stereo not given) | -1.03% |
| CCOc1ccc(CCNC(=O)Nc2ccccc2)cc1OCC | -1.38% |
| CCOC(=O)N1CCN(CC(=O)Nc2ccc(F)cc2)CC1 | -4.74% |
| COc1ccc(CCNC(=O)C2CCCN(Cc3nc(-c4cccc(Cl)c4)oc3C)C2)cc1OC (stereo not given) | 2.76% |
| Cc1cccn2c(=O)c(/C=C(\C#N)S(=O)(=O)c3ccc(Cl)cc3)c(N3CCC(C(N)=O)CC3)nc12 | -0.0722% |
| Cc1ccc(C(=O)COC(=O)CCN2C(=O)C3C4CCC(C4)C3C2=O)cc1C (stereo not given) | 0.254% |

| Compound | inhibition |
| --- | --- |
| COc1ccc(C2C=C(c3ccc(Br)cc3)Nc3nc(NS(C)(=O)=O)nn32)cc1 (stereo not given) | 31.6% (active) |
| COc1ccc(F)cc1C(=O)C1CCCN(C(=O)CCc2ccccn2)C1 (stereo not given) | -0.521% |
| Cc1cc(C)c(C)c(S(=O)(=O)N[C@@H](C)C(=O)OC(C)C(=O)NC(N)=O)c1C (stereo not given in full) | 0.241% |
| COc1cc(CNCc2ccc(OC)c3ccccc23)cc(OC)c1OC | -2.97% |
| CCCCSc1[nH]c(=O)c(C(=O)OCC)cc1C#N | 3.53% |
| CCOC(=O)c1c(C)nc2c(c1C)c(=O)oc1ccccc12 | 1.54% |
| CC(C)(C)C1CCC(C(=O)NCC(c2cccs2)N2CCOCC2)CC1 (stereo not given) | -3% |
| Cc1ccc(NS(=O)(=O)c2ccc(C(C)C)cc2)cc1S(=O)(=O)N1CCOCC1 | -10.5% |
| CC(=O)Nc1ccc(S(=O)(=O)NNC(=O)CCc2ccccc2)cc1 | -3.72% |
| CC(C)(C)OC(=O)C[C@H]1C/C=C\C[C@@H](CC(=O)N[C@H](CO)Cc2ccccc2)C(=O)NC[C@@H](c2ccccc2)OC1=O | -0.906% |
| N#CC1=C(SCc2ccc(C#N)cc2)N=C(N)C(c2nc(-c3ccccc3)cs2)C12CCCCC2 (stereo not given) | 5.1% |
| Cc1coc2c1c(C)cc1oc(=O)c(CC(=O)NCC(=O)N[C@H](C(=O)O)C(C)C)c(C)c12 | 1.45% |
| O=C1C=CC(=O)N1c1ccc(N2CCCCC2)cc1 | 6.75% (active) |
| O=C(OCc1ccccc1F)c1ccc2c(c1)OCCO2 | -6.13% |
| CC(C)Cn1c(N)c(C(=O)COC(=O)CN2C(=O)C3CC=CCC3C2=O)c(=O)n(C)c1=O (stereo not given) | -0.106% |
| CC(=O)NCC(=O)N1CCCC(C(=O)c2ccc3c4c(cccc24)CC3)C1 (stereo not given) | -1.06% |
| Cc1ccc(C(=O)CCC(=O)N(C)CC(=O)Nc2c(Cl)cccc2Cl)cc1 | 4.61% |
| O=C(NCCN1CCOCC1)c1cc(-c2cccs2)nc2ccccc12 | 14% |
| O=C(COC(=O)c1n[nH]c2ccccc12)Nc1ccccc1Br | -3.41% |
| CCc1ccc(OCC(=O)NCC(c2ccc(Cl)cc2)N2CCCCC2)cc1 (stereo not given) | -1.04% |
| Cc1ccc(C)c(NC(=O)COC(=O)Cn2c(C)csc2=O)c1 | -0.0986% |
